# Most compounds without a hit are left out; they make up all but 0.51% or so of the library.
# Tat export inh = E. coli Tat export inhibitors, primary screen, MC4100, TorA-mCherry reporter, fluorescence, single point. inhibition, % at 10 µM. hit rate 0.036% among 340,000. AID 488895, 2010;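 active means mean replicate inhibition at least 50% and at least half of replicates individually reaching 50%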;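 further: exported cargo escapes ClpAP degradation while cytoplasmic cargo is degraded and loses fluorescence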
# phage Ecoli inh = growth loss of phage-infected E. coli, primary screen, RecBCD inhibitor project, absorbance, with phage, HTS; inhibition, % at 11.9 µM; hit rate 0.26% among 360,000; AID 651602, 2012; in the data active means inhibition above about 11%
# E coli growth-1 = E. coli growth inhibition, primary screen, OD600 | Escherichia coli growth, 23 h; active compounds read low | OD600 absorbance (no concentration beside the values) | hit rate 0.21% among 330,000;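 active means OD600 absorbance below the run mean of sample wells minus 3.6 SD, in any replicate, cut at about 0.56 in these data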
# E coli growth-2 = E. coli V3065 growth inhibition, primary screen, counter-screen for AddAB inhibitor project, absorbance, OD600. 18 h. AID 449728, 2010. inhibition, % at 11.9 µM. hit rate 0.27% among 330,000;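 active means inhibition above the campaign's mean inhibition across all tested compounds plus 3 SD, cut at about 9.9% in these data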;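 further: uninfected addAB+ strain grown without phage in ampicillin broth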
# AddAB inh = growth inhibition of E. coli expressing H. pylori AddAB, primary screen, AddAB inhibitor project, absorbance. hit rate 0.29% among 330,000. inhibition, % at 11.9 µM; in the data active means inhibition above about 12%
# AddAB conf = growth loss of phage-infected E. coli expressing H. pylori AddAB, confirmation, AddAB inhibitor project, absorbance, E. coli V3065, T4 phage, triplicate | AID 488942, 2010 | hit rate 64% among 880 | OD; T4 phage with gene 2 nonsense mutations | inhibition, % at 11.9 µM | shares compounds with AddAB inh;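 active means mean inhibition above a set limit taken from the earlier primary screen, cut at about 13% in these data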;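 further: higher means less bacterial growth since AddAB block lets phage replicate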
# RecBCD counter = growth loss of RecBCD+ E. coli with mutant T4 phage, counter-screen for AddAB inhibitor project, absorbance, V66 E. coli | shares compounds with AddAB inh | OD growth | inhibition, % at 11.9 µM | hit rate 73% among 880;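 active means mean inhibition above the mean of solvent-only control wells plus 3 SD, cut at about 4% in these data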;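 further: optical density read after an 18 h incubation at 37 °C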
# bact viab count = bacterial viability inhibition counter-screen, confirmation, counter-screen for AddAB inhibitor project, absorbance. shares compounds with AddAB inh. inhibition, % at 11.9 µM. hit rate 35% among 880. AID 488956, 2010. absorbance (AddAB counterscreen); in the data active means inhibition above about 25%
# A number is an active result; n = inactive; x = no result given.
SMILES,Tat export inh,phage Ecoli inh,E coli growth-1,E coli growth-2,AddAB inh,others
O=c1oc2ccccc2c(NC(c2ccccc2)c2ccccc2)c1[N+](=O)[O-],n,n,n,n,39.0,AddAB conf=101.2;RecBCD counter=5.3;bact viab count=n
CCOc1ccc(NC(=O)NNC(=O)c2ccc3ccccc3c2O)cc1,n,n,n,11.6,12.8,AddAB conf=n;RecBCD counter=12.0;bact viab count=n
CC(C)C(CO)NC(=O)c1ccc2c3n(nc2c1)-c1ccccc1CO3 (configuration not stated),x,x,n,x,x,
NC(=O)C1=CC(c2coc3ccccc3c2=O)CC(OCc2ccc(CO)cc2)O1 (configuration not stated),x,x,n,x,x,
COc1ccc(NC(=O)c2cccc(Cn3cc(Br)c([N+](=O)[O-])n3)c2)c(C)c1,n,n,n,n,n,
CCCNC(=O)c1cccc(Cn2cc(Br)c([N+](=O)[O-])n2)c1,n,n,n,11,15,AddAB conf=31;RecBCD counter=n;bact viab count=32
C=CCCC(Cc1ccc(F)cc1)C(=O)OCC(C)NC(=O)C(CC=C)CC(=O)NC(CO)Cc1ccccc1 (configuration not stated),x,x,n,x,x,
CC(C)(C)Nc1nc(Cl)nc(Nc2ccccc2)n1,n,n,n,n,n,
COc1ccc(CCNC(=O)c2ccc(CN3CCC(Cc4ccccc4)CC3)cc2)cc1OC,n,n,n,n,13.5,AddAB conf=n;RecBCD counter=n;bact viab count=n
O=C(O)CC1S/C(=N/N=Cc2ccccn2)NC1=O (configuration not stated),x,x,n,x,x,
O=C(NCCc1cccc(F)c1)C1CCC(=O)N(CCCc2ccccc2)C1 (configuration not stated),n,n,n,n,n,
CC(C)Cc1ccc(CN2CCCC(NC(=O)c3ccoc3)C2)cc1 (configuration not stated),n,n,n,13,14,AddAB conf=n;RecBCD counter=5.4;bact viab count=n
COc1cc(NS(=O)(=O)c2ccc(NC(=S)NC(=O)c3sc4ccccc4c3Cl)cc2)ncn1,n,n,n,n,12.9,AddAB conf=n;RecBCD counter=n;bact viab count=n
CC(=O)NC1CCCN(O)C(=O)/C=C(\C)CCOC(=O)C(NC(C)=O)CCCN(O)C(=O)/C=C(\C)CCOC(=O)C(NC(C)=O)CCCN(O)C(=O)/C=C(\C)CCOC1=O (configuration not stated),x,x,x,16,21,AddAB conf=14;RecBCD counter=15;bact viab count=n
O=C(N/N=C\c1ccc2c(c1)OCO2)c1ccc(Cn2cc(Br)c([N+](=O)[O-])n2)o1,n,n,x,20,23,AddAB conf=n;RecBCD counter=n;bact viab count=n
Cc1[nH]cnc1C(=O)NN=Cc1ccc([N+](=O)[O-])s1,x,x,0.41,x,x,
Cc1ccc(C(=O)NC2CCCCN(C)C2=O)cc1 (configuration not stated),x,n,x,x,x,
CCOC1OC(C(=O)N2CCN(C)CC2)=CC(C(C)(C)C)C1CCCO (configuration not stated),x,x,n,x,x,
C#CCNC(=O)C1=CC(C(C)(C)C)CC(OCCCCO)O1 (configuration not stated),x,x,n,x,x,
O=C(CNC(=S)N(CCCN1CCOCC1)Cc1cccs1)NCCN1CCOCC1,n,n,n,n,n,
Oc1c(Cl)c(Cl)c2ncccc2c1Cl,n,n,n,x,x,
COc1cccc(C(=O)NC2C(=O)N3C(C(=O)O)=C(COC(C)=O)CSC23)c1 (configuration not stated),n,n,x,n,n,
CCCCOc1ccc(Cc2cnc(N)nc2N)cc1,n,n,0.34,12,14,AddAB conf=13;RecBCD counter=9.2;bact viab count=n
NC(=NOC(=O)c1ccccc1Cl)c1ncc([N+](=O)[O-])s1,x,x,n,x,x,
COCC=CC1=CC2=CC(=O)C(C)(OC(=O)c3cnc4ccccc4n3)C(=O)C2=CN1CCCOC(C)C (configuration not stated),x,x,n,x,x,
SMILES,Tat export inh,phage Ecoli inh,E coli growth-1,E coli growth-2,AddAB inh,others
CC1(C(=O)N/N=C/c2ccccc2)CC1(Br)Br (configuration not stated),n,n,x,97.4,97.0,AddAB conf=n;RecBCD counter=n;bact viab count=n
Oc1cc(Cl)cc(Cl)c1Cl,n,n,0.266,n,n,
COc1ccccc1/C=C1\SC(=S)N(CCC(=O)NNC(=O)c2ccccc2O)C1=O,n,x,n,18,20,AddAB conf=15;RecBCD counter=19;bact viab count=n
CC(C)CCCN1C(Nc2ccccc2)=NCC1C (configuration not stated),x,x,n,x,x,
COC(=O)C1=C(C(=O)OC)C2N(C)c3ccc(OC)cc3[C@@]23CC(C(=O)OC)N(C(=O)c2ccco2)C3=N1 (some centres not stated),x,x,n,x,x,
CCn1cc(C(=O)OCC(=O)c2cc(C)n(-c3cccc(C(F)(F)F)c3)c2C)c(=O)c2ccc(C)nc21,n,n,n,n,n,
C[C@]12C(=O)N(c3ccc(Br)cc3)C(=O)N1C1c3ccccc3OCC1C2c1ccccc1 (some centres not stated),x,x,n,x,x,
CCc1ccc(Nc2c([N+](=O)[O-])c(=O)oc3ccccc23)cc1,n,n,n,n,n,
COc1ccc(OC)c(-c2c3cc(O)c(=O)cc-3oc3cc(O)c(O)cc23)c1,n,x,x,n,14,AddAB conf=n;RecBCD counter=n;bact viab count=n
O=C(N/N=C\c1ccc(F)cc1)c1ccc(Cn2cc(Br)c([N+](=O)[O-])n2)o1,n,n,x,33,36,AddAB conf=54;RecBCD counter=5.8;bact viab count=38
O=C(Cn1cc(C(=O)c2ccco2)c2ccccc21)Nc1ccccc1F,n,n,n,10.9,12.8,AddAB conf=n;RecBCD counter=11.1;bact viab count=n
Cc1c(-n2cc(C(=O)O)c(=O)c3cc(F)c(N4CCCC4)c(F)c32)c(=O)n(-c2ccccc2)n1C,n,n,n,n,n,
O=C(Oc1ccc(Cl)c2cccnc12)c1cccnc1,n,n,0.372,n,n,
COc1ccc(-c2nc(Cn3c(SCc4cccc(F)c4)nc4ccncc43)c(C)o2)cc1OC,n,n,n,83,96,AddAB conf=n;RecBCD counter=n;bact viab count=n
O=C(Nc1ccc(Cl)cc1)ON=C1CCCC1,n,n,n,n,23.0,AddAB conf=n;RecBCD counter=n;bact viab count=n
S=c1nc[nH]c2c1ncn2C1CCCO1 (configuration not stated),n,n,x,22.4,26.4,AddAB conf=n;RecBCD counter=n;bact viab count=n
O=C(Nc1cc(C(F)(F)F)ccc1-n1cncn1)c1ccc([N+](=O)[O-])o1,n,n,n,14.4,17.6,AddAB conf=73.0;RecBCD counter=5.7;bact viab count=n
CCOC(=O)c1[nH]c2ccccc2c1NC(=O)C(CC)CC,n,n,n,11,63,AddAB conf=n;RecBCD counter=n;bact viab count=n
O=C(O[C@@H]1OC2COC(=O)c3cc(O)c(O)c(O)c3-c3c(cc(O)c(O)c3O)C(=O)O[C@@H]([C@H]1O)[C@@H]2O)c1cc(O)c(O)c(O)c1,n,x,x,23.1,21.9,AddAB conf=19.8;RecBCD counter=14.3;bact viab count=n
COc1ccc(-n2c(Cc3cccn3C)nnc2SCC(=O)Nc2nc(C)cs2)cc1,n,n,n,n,15.4,AddAB conf=n;RecBCD counter=n;bact viab count=n
CCOC(=O)C1C2COc3ccc(C)cc3C2N2C(=O)C(CO)NC(=O)[C@@]12C (some centres not stated),x,x,n,x,x,
O=C(CSc1nnc(-c2cccnc2)o1)Nc1ccc(F)cc1,x,n,x,x,x,
CCCCCCSc1ccc(C2N[C@@](Cc3ccccc3)(C(=O)OC)C3C(=O)N(C)C(=O)C23)cc1OC (some centres not stated),x,x,n,x,x,
Oc1c(Cl)cc(Cl)cc1CNc1ccccn1,n,n,n,x,x,
CCCCCCCCCCCCCCCC(=O)OC(CC(=O)O)C[N+](C)(C)C (configuration not stated),54,n,n,n,n,
CCn1cc(C(=O)N[C@H](C)c2ccccc2)c(=O)c2cc(F)c(N3CCN(C)CC3)cc21,n,n,n,n,n,
Cc1ccc(S(=O)(=O)N2CCC(C(=O)OCc3ccccc3)CC2)cc1C,n,n,n,n,21,AddAB conf=n;RecBCD counter=n;bact viab count=n
COc1ccc2c(c1)OC(c1cccc(C(F)(F)F)c1)C(OC(=O)NC1CCCc3ccccc31)C2=O (configuration not stated),x,x,n,x,x,

# Screening results: PubChem, several laboratories
